Source: PubChem BioAssay AID1159580 (chemical genetic matrix, 2015)
Values joined by “and” are separate entries in the source; they are usually repeats but may differ in a detail not shown here. Equal values may be shown once. In all, about 5,500 compounds went through this assay and about 2,000 (36%) were called active. About 18% were inconclusive and are not listed. Rule as the data show it: active = normalized growth mostly below about 0.91 (no sharp cut-off); inconclusive = no clear call, values can overlap the other calls; inactive = mostly above about 0.92. The list shows a part of the results.

Assay: chemical genetic growth profiling, strain panel (AID 1159580);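 also: tested at 20 µM; growth read once vehicle control cultures reached saturation at 30 °C; 1 = growth at the plate median or of vehicle wells; lower values mean less growth of the strain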
Conditions: S. cerevisiae deletion strains, growth OD

Measured: normalized growth

CCOC(=O)NNc1nncc2ccccc12
inactive: locus YAL013W, strain DEP1, hits give low values 0.992 | locus YAL021C, strain ccr4, hits give low values 1 | locus YAL026C, strain drs2, hits give low values 1.03 | locus YAL030W, strain snc1, hits give low values 1.02 | locus YBL061C, strain skt5, hits give low values 1.01 | locus YBR009C, strain hhf1, hits give low values 0.973 | locus YBR021W, strain FUR4, hits give low values 0.964 | locus YBR023C, strain chs3, hits give low values 1.02 | locus YBR171W, strain sec66, hits give low values 1.01 | locus YBR229C, strain ROT2, hits give low values 0.991 | locus YBR231C, strain swc5, hits give low values 0.993 | locus YBR279W, strain paf1, hits give low values 1.02 | locus YCL011C, strain gbp2, hits give low values 1.04 | locus YCL016C, strain dcc1, hits give low values 1.03 | locus YCL029C, strain bik1, hits give low values 0.97 | locus YCL061C, strain MRC1, hits give low values 0.994 | locus YCL069W, strain vba3, hits give low values 1.02 | locus YCR088W, strain abp1, hits give low values 1.01 | locus YDL005C, strain med2, hits give low values 1.03 | locus YDL035C, strain GPR1, hits give low values 0.978 | locus YDL040C, strain nat1, hits give low values 0.996 | locus YDL074C, strain BRE1, hits give low values 1.01 | locus YDL101C, strain DUN1, hits give low values 0.991 | locus YDL134C, strain PPH21, hits give low values 0.979 | locus YDL185W, strain tfp1, hits give low values 0.983 | locus YDL192W, strain arf1, hits give low values 0.98 | locus YDR001C, strain nth1, hits give low values 1.01 | locus YDR069C, strain doa4, hits give low values 0.985 | locus YDR101C, strain arx1, hits give low values 0.993 | locus YDR137W, strain rgp1, hits give low values 1.03 | locus YDR150W, strain NUM1, hits give low values 1 | locus YDR159W, strain sac3, hits give low values 0.94 | locus YDR162C, strain NBP2, hits give low values 0.987 | locus YDR195W, strain ref2 0.981 | locus YDR297W, strain sur2, hits give low values 1 | locus YDR318W, strain mcm21, hits give low values 0.974 | locus YDR334W, strain swr1, hits give low values 1.03 | locus YDR335W, strain msn5, hits give low values 1.01 | locus YDR388W, hits give low values 0.973 | locus YDR392W, strain spt3, hits give low values 0.998 | locus YDR502C, strain sam2, hits give low values 0.969 | locus YEL003W, strain gim4, hits give low values 0.998 | locus YEL037C, strain rad23, hits give low values 1.02 | locus YEL061C, strain CIN8 (second series), hits give low values 1 | locus YEL061C, strain CIN8, hits give low values 1 | locus YER015W, strain faa2, hits give low values 1.01 | locus YER016W, strain bim1, hits give low values 1.02 | locus YER110C, hits give low values 0.972 | locus YER111C, strain swi4, hits give low values 1.01 | locus YER155C, strain BEM2 (second series), hits give low values 1 | locus YER155C, strain BEM2, hits give low values 0.99 | locus YER167W, strain BCK2, hits give low values 0.989 | locus YFR010W, strain ubp6, hits give low values 0.979 | locus YGL078C, strain dbp3, hits give low values 0.98 | locus YGL086W, strain mad1, hits give low values 0.995 | locus YGL167C, strain pmr1, hits give low values 1 | locus YGL173C, strain kem1, hits give low values 0.972 | locus YGL227W, strain vid30, hits give low values 1.02 | locus YGL240W, strain doc1, hits give low values 0.998 | locus YGL248W, strain PDE1, hits give low values 1 | locus YGL253W, strain hxk2, hits give low values 1.02 | locus YGR135W, strain pre9, hits give low values 0.97 | locus YGR229C, strain SMI1, hits give low values 0.984 | locus YGR252W, strain gcn5, hits give low values 0.962 | locus YHR013C, strain ard1, hits give low values 1.02 | locus YHR027C, strain rpn1, hits give low values 0.993 | locus YHR030C, strain SLT2, hits give low values 0.99 and 0.966 | locus YHR079C, strain IRE1 (second series), hits give low values 0.983 | locus YHR079C, strain IRE1, hits give low values 0.982 | locus YHR094C, strain hxt1, hits give low values 0.973 | locus YHR129C, strain ARP1, hits give low values 0.999 | locus YHR142W, strain chs7, hits give low values 1.04 | locus YHR200W, strain rpn10, hits give low values 0.981 | locus YIL066C, strain RNR3, hits give low values 0.987 | locus YIL073C, strain SPO22, hits give low values 0.913 | locus YIL125W, strain kgd1, hits give low values 0.987 | locus YIR030C, strain dcg1, hits give low values 0.977 | locus YJL092W, strain hpr5, hits give low values 1.01 | locus YJL095W, strain BCK1 (second series), hits give low values 1.02 | locus YJL095W, strain BCK1, hits give low values 1.04 and 0.976 | locus YJL115W, strain asf1, hits give low values 1.03 | locus YJL129C, strain trk1, hits give low values 1.02 | locus YJL134W, strain LCB3, hits give low values 0.994 | locus YJL154C, strain vps35, hits give low values 1.01 | locus YJL164C, strain tpk1, hits give low values 0.993 | locus YJL166W, strain qcr8, hits give low values 0.983 | locus YJL168C, strain set2, hits give low values 0.981 | locus YJL187C, strain SWE1 (second series), hits give low values 1 | locus YJL187C, strain SWE1, hits give low values 1.02 | locus YJR043C, strain POL32, hits give low values 0.952
